Source: PubChem (Broad Institute)
Shown are actives, neighbours in structure and some others; about 3.4% of the full set was active somewhere.
HSF1 activator – HSF-1 activators, primary screen, NIH3T3-HGL cells, MG132 stress, luminescence, single point; NIH3T3-HGL HSF-1 luciferase reporter, 8 h; 100% = twice DMSO control signal; activation, % at 9 µM; 300,000 tested, 1.7% active; AID 504408, 2011;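 active = mean replicate activation of at least 50% with a set share of replicates each reaching 50%; inconclusive = only one of those two conditions met; inactive = mean below 50% and too few replicates reaching it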;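 note: 0% = median of the neutral control wells and 100% = twice that signal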
esBAF inh – Bmi1 luciferase reporter increase in mESCs, primary screen, esBAF inhibitor project, mouse ES cells, Bmi1 luciferase knock-in, single point; 24 h; 100% = twice the neutral-well signal; reporter increase, % at 12.5 µM; 350,000 tested, 2% active; in the data active = activation above about 40%; inconclusive = no clear call, values can overlap the other calls;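 note: 0% = median of the plate's neutral control wells and 100% = double that signal; a rise in the Bmi1 reporter signal indicates esBAF inhibition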
Vif imaging – HIV Vif self-association inhibitors, primary screen, imaging, HEK293T, single point. HEK293T cells, Vif self-association by quenched fluorescence, 24 h. inhibition, % at 7.49 µM. 340,000 tested, 0.35% active; in the data active = inhibition above about 50%, passing the limit was not always enough; inconclusive = no clear call, values can overlap the other calls; inactive = below about 31%
HSF1 inh – HSF1 inhibitors in luciferase reporter cells, primary screen, cell-based, NIH3T3, luminescence | NIH3T3-HGL HSE-luciferase, MG132-induced, luminescence 8 h; hits give low values | activity change, negative = inhibition, % at 7.5 µM (by protocol) | 300,000 tested, 0.77% active;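 active = more than half of replicate wells show activity change below -50%, luminescence cut by over half; inconclusive = some wells, but at most half, below -50%; inactive = no replicate well below -50%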;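 note: luciferase reports HSF-1 transcriptional activity via heat shock element; 0% = median of DMSO wells and -100% = zero luminescence signal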
Starred values were filed as active, the others as inactive; ? = inconclusive; . = no result given.

SMILES | HSF1 activator | esBAF inh | Vif imaging | HSF1 inh
COc1ccc(NC(=O)c2ccc3nc(C)sc3c2)cc1 | -50.3 | 34.3 | 1.2 | -44.1
O=C(Nc1nc2ccccc2[nH]1)c1ccccc1F | -73.1 | -80.0 | 2.0 | -74.6*
CCCn1cnc2cc(NCc3ccc(Br)cc3)ccc21 | 37.5 | 52.1* | -1.6 | 24.4
COc1cccc(OCc2cc(/C=N/Nc3ccc(C(=O)O)cc3)ccc2OC)c1 | -71.8 | 58.8* | 2.5 | -73.0*
CC(C)(C)NC(=O)c1cccc(NC(=O)CSc2ccc(Cl)cc2)c1 | 172.8* | 3.7 | -4.1 | 117.4
Nn1c(=O)c2ccccc2n2c(SCc3ccccc3)nnc12 | -76.5 | -5.6 | -15.3 | -68.3*
CC(C)(C)OC(=O)N1CCN(C(=O)c2[nH]cnc2C(=O)NCC(=O)OCc2ccccc2)CC1 | -90.3 | -1.7 | 6.3 | -87.9*
N#CCC(=O)Nc1ccc(C(=O)OCC(=O)c2ccc3c(c2)OCO3)cc1 | 25.2 | 46.6* | 1.8 | 16.6
C[C@H](CO)N1C[C@H](C)[C@H](CN(C)C(=O)NC2CCCC2)Oc2ncc(C#CC3CCCCC3)cc2C1=O | . | -1.8 | . | .
CCC1CCCCN1C(=O)c1cc(COc2ccc3ncccc3c2)on1 (stereo unspecified) | -14.6 | . | -15.6 | -3.9
COc1cccc(-c2nnc(SCc3nc4ccccc4s3)n2C)c1 | 64.1* | 14.5 | 0.4 | 22.7
O=C(/C=C/c1cccc([N+](=O)[O-])c1)c1ccc([N+](=O)[O-])o1 | 54.0* | -87.2 | ? | 32.4
Fc1cccc(/C=N/Nc2nc3ccccc3[nH]2)c1 | 31.1 | . | . | 2.6
Cc1ccc(/C=N/Nc2nc(Cl)c(Cl)cc2Cl)s1 | 44.8 | 60.5* | . | 11.4
O=C(C[C@@H]1CC[C@H]2[C@@H](COC[C@H](O)CN2Cc2nccs2)O1)NCc1ccccc1F | . | -4.6 | . | .
Cc1cccc2sc(NC(=O)[C@H](C)N3C(=O)C4CC=CCC4C3=O)nc12 (stereo partly specified) | -68.0 | . | 7.4 | -55.6*
COC(=O)C[C@H]1CC[C@@H]2[C@H](COc3ccc(NC(=O)c4cc(C)on4)cc3C(=O)N2C)O1 | . | -3.2 | . | .
O=C(NC12CC3CC(CC(C3)C1)C2)N1CCN(C(=O)C2CCCO2)CC1 (stereo unspecified) | -63.6 | -6.2 | 8.5 | -54.5*
COc1cccc(/C=C2/NC(=O)N(CC(=O)Nc3ccc(C)cc3)C2=O)c1OCc1cccc(C(=O)O)c1 | 5.6 | 2.0 | 6.5 | -4.9
Cc1cccc(-n2ncc3c(N(C)Cc4ccccc4)ncnc32)c1 | 60.8* | 53.3* | -3.1 | 44.9
O=C1S/C(=C\c2ccc(N3CCOCC3)o2)C(=O)N1Cc1c(F)cccc1Cl | 250.7* | -6.2 | 7.7 | 184.9
C[C@@H]1CCCCO[C@@H](CN(C)C(=O)Cc2ccccc2)[C@H](C)CN([C@H](C)CO)C(=O)c2cc(NS(=O)(=O)c3ccccc3)ccc2O1 | . | 4.5 | . | .
O=C(COc1ccc2c(c1)CCC2)N1CCc2ccccc21 | 49.5 | 78.2* | -4.1 | 38.2
COc1ccc(CNC(=O)c2c(C)oc3c2C(=O)c2ccccc2C3=O)cc1 | 32.0 | -8.7 | 7.2 | 12.3
CC(=C\c1ccccc1)/C=C1/SC(=S)N(CCCC(=O)O)C1=O | 8.0 | -24.4 | -9.9 | -8.0
SMILES | HSF1 activator | esBAF inh | Vif imaging | HSF1 inh
COc1cccc(C=Cc2nccc3ccccc23)c1OC | . | 24.8 | -1.0 | .
Cn1cccc1C(=O)C(=O)Nc1cccc(Cl)c1Cl | 35.8 | 63.2* | -3.7 | 28.8
O=C1c2ccccc2NC(c2ccc(-c3cccs3)o2)N1O (stereo unspecified) | . | 66.6* | -3.0 | .
CC(C)(C)NC(=O)Nc1ccc2nccnc2c1 | 27.4 | 51.6* | -7.6 | 16.1
Cc1ccc(N/C=C/C(=O)c2ccco2)c(O)c1 | -15.9 | ? | -2.0 | -1.3
CCCc1nnc(N2C(=O)c3cccc4cccc(c34)C2=O)s1 | 4.7 | 5.3 | -3.0 | 10.1
Cc1cc(C)n(CC(=O)N2CCCC(N3CCN(c4ccc(F)cc4)CC3)C2)n1 (stereo unspecified) | 11.9 | -8.2 | -1.6 | -5.4
O=C(N/N=C/c1ccc(Br)s1)Nc1ccccc1 | 17.1 | 51.1* | -5.8 | 22.4
COc1ccccc1C(=O)Nc1cc2cc(Br)ccc2oc1=O | 32.0 | 26.6* | 17.1 | 0.0
COc1ccc(-c2noc(CCc3ccccc3)n2)cc1 | -2.2 | 57.1* | -11.7 | 0.2
CCn1cc(Br)c(C(=O)Nc2sc3c(c2C(N)=O)CCCC3)n1 | 2.6 | 7.3 | -0.3 | 7.8
COc1ccc2c(c1)C(=O)/C(=C/C=C/c1ccccc1)CC2 | -10.8 | 6.5 | 2.3 | -5.3
COc1ccccc1S(=O)(=O)N(C)C[C@@H]1Oc2cc(C#CCC(C)C)ccc2S(=O)(=O)N([C@@H](C)CO)C[C@H]1C | . | 4.7 | . | .
CO[C@H]1CN(C)C(=O)c2cc(NS(=O)(=O)c3ccccc3C)ccc2OC[C@H](C)N(C)C[C@@H]1C | . | -2.6 | . | .
O=C(OCCOc1ccccc1)c1n[nH]c2ccccc12 | 66.9* | ? | -2.3 | 34.5
O=C(Cn1c(=O)c2cccn2c2ccccc21)Nc1cc(F)ccc1F | -67.0 | 5.8 | -4.7 | -56.7*
Cn1c(CN2CCCCC2)nc2cc(NS(=O)(=O)c3ccc(Cl)cc3)ccc21 | 10.8 | -6.7 | -7.8 | -0.5
COc1cccc(Nc2nc(-c3sc(N)nc3C)cs2)c1 | -19.5 | . | 7.8 | -4.0
CSc1ccc(/C=C/C(=O)c2ccc(O)cc2)cc1 | 60.2* | . | 0.4 | 58.2
CC(=Cc1ccccc1)C=C1SC(=S)N(CCCC(=O)Nc2ccc(C(=O)O)cc2)C1=O | . | 8.7 | 5.2 | .
O=S(=O)(NC[C@@H]1[C@@H](c2ccccc2)[C@H](CO)N1CC1CC1)c1ccccc1 | . | -3.3 | . | .
Cc1ccc(-n2nnc(-c3cc4ccccc4nc3Cl)n2)cc1 | -1.9 | 45.0* | -2.9 | 4.1
Cc1cc(C)nc(NC(=S)NC(=O)c2ccccc2)n1 | 4.7 | 27.2 | 0.2 | 3.0
COc1ccccc1CNC(=O)C[C@H]1CC[C@@H](NC(=O)CN(C)C)[C@H](CO)O1 | . | 3.6 | . | .
COc1ccc(NC(=O)N(C)C[C@H]2Oc3ccc(NC(=O)NC4CCCCC4)cc3CC(=O)N([C@@H](C)CO)C[C@H]2C)cc1 | . | 8.1 | . | .
c1ccc2c(c1)CCN(c1ncnc3nc[nH]c13)C2 | -0.7 | -3.3 | -0.2 | 1.0
CCCn1c(C)cc(C(=O)COc2ccc(C)nc2[N+](=O)[O-])c1C | -11.9 | -13.9 | 8.2 | -17.1
COc1ccc(C2Nc3ccccc3C(=O)N2c2ccc(C)cc2)cc1COc1ccccn1 (stereo unspecified) | 57.9* | . | 0.2 | 21.8
O=C(NCC[C@@H]1CC[C@H](NC(=O)C2CCC2)[C@H](CO)O1)c1cnccn1 | . | -0.6 | . | .
COc1ccc(C(=O)/C=C/c2cn(CN3CCN(C)CC3)c3ccccc23)cc1 | . | 51.4* | -1.4 | .
